In PubChem BioAssay (EPA / NIEHS) one finds outcome and AC50 data, which are given here for three molecules.

A short description of assay [1]: BSK_LPS_PGE2: BioMAP Diversity Plus: LPS Assay for Prostaglandin E2 (PGE2) Biomarker Activity (AID 2283082).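 For AC50: secreted prostaglandin E2 measured by ELISA in LPS-stimulated co-culture.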 The note with it: primary human HUVEC with PBMC; actives raise or lower the signal. The method, boiled down: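 Primary human endothelial cells and blood mononuclear cells, co-cultured with LPS, receive test chemical; PGE2 ELISA follows at 24 h, with SRB-stained parallel cultures flagging cytotoxicity.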

Read-out in assay [2]: Macrophage colony-stimulating factor (MCSF), CSF1 (gene 1435)
In words: BSK_LPS_MCSF: BioMAP Diversity Plus: LPS Assay for Macrophage colony-stimulating factor (MCSF) Biomarker Activity (AID 2283083). The note with it: primary human HUVEC with PBMC; actives raise or lower the signal. In a few lines: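 Bidirectional fitting against DMSO was applied to M-CSF levels read by ELISA at 24 h post-dose. The system pairs human umbilical vein endothelium with peripheral blood mononuclear cells; parallel SRB staining tracked cytotoxicity.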

Read-out in assay [3]: Tissue Factor, F3 (gene 2152)
The assay is described as follows: BSK_LPS_TissueFactor: BioMAP Diversity Plus: LPS Assay for Tissue Factor Biomarker Activity (AID 2283084). The note with it: primary human HUVEC with PBMC; actives raise or lower the signal. In a few lines:
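Compound was added to an endothelial cell/PBMC co-culture, and after 24 h tissue factor (CD142) was read by ELISA. Gain or loss of signal was fitted against a DMSO baseline, and parallel SRB staining (560 nm) tracked overt cytotoxicity.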

Read-out in assay [4]: Tumor necrosis factor (Homo sapiens) (UniProt P01375)
The assay is described as follows: BSK_LPS_TNFa: BioMAP Diversity Plus: LPS Assay for Tumour Necrosis Factor alpha (TNFa) Biomarker Activity (AID 2283085). The note with it: primary human HUVEC with PBMC; actives raise or lower the signal. In a few lines: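 ELISA-based TNFa endpoint in a human endothelial–PBMC co-culture sampled 24 h post-exposure. Curves were fitted in both directions using DMSO as baseline of activity.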

Read-out in assay [5]: Vascular cell adhesion molecule 1 (VCAM1), VCAM1 (gene 7412)
In words: BSK_LPS_VCAM1: BioMAP Diversity Plus: LPS Assay for Vascular cell adhesion molecule 1 (VCAM1) Biomarker Activity (AID 2283086). The note with it: primary human HUVEC with PBMC; actives raise or lower the signal. The method, boiled down: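 Measured by ELISA: VCAM-1 in LPS-activated HUVEC/PBMC co-cultures 24 h after treatment. Values reflect bidirectional fitting with DMSO as baseline.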

Read-out in a further assay: CD38, CD38 (gene 952)
In words: BSK_SAg_CD38: BioMAP Diversity Plus: SAg Assay for CD38 Biomarker Activity (AID 2283087). The note with it: primary human HUVEC with PBMC; actives raise or lower the signal. The method, boiled down:
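Measures CD38 on a human endothelial/PBMC co-culture driven by SEB and TSST-1, 24 h after compound exposure, using ELISA with fluorescence detection; DMSO defines baseline for bidirectional curve fitting.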

Read-out in the next assay: CD40, CD40 (gene 958)
In words: BSK_SAg_CD40: BioMAP Diversity Plus: SAg Assay for CD40 Biomarker Activity (AID 2283088). The note with it: primary human HUVEC with PBMC; actives raise or lower the signal. The method, boiled down: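 CD40 is measured by fluorescence ELISA in an endothelial/PBMC primary human co-culture at 24 h post-dose. Fitting is bidirectional, DMSO baseline. Parallel SRB staining (560 nm) flags cytotoxicity.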

Read-out in the next assay: CD69, CD69 (gene 969)
In words: BSK_SAg_CD69: BioMAP Diversity Plus: SAg Assay for CD69 Biomarker Activity (AID 2283089). The note with it: primary human HUVEC with PBMC; actives raise or lower the signal. The method, boiled down: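 Endothelial/PBMC co-culture; chemical added; 24 h incubation; CD69 ELISA with fluorescence detection; bidirectional fit vs DMSO.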

Read-out in assay [6]: Monocyte Chemoattractant Protein-1 (MCP1), CCL2 (gene 6347)
The assay is described as follows: BSK_SAg_MCP1: BioMAP Diversity Plus: SAg Assay for Monocyte Chemoattractant Protein-1 (MCP1) Biomarker Activity (AID 2283090). The note with it: primary human HUVEC with PBMC; actives raise or lower the signal. The method, boiled down: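 Values derive from bidirectional fitting of ELISA-measured MCP1 against DMSO controls. Readings were taken 24 h after dosing human vascular endothelial cells co-cultured with peripheral blood mononuclear cells under superantigen stimulation.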

Read-out in assay [7]: E-selectin (Homo sapiens) (UniProt P16581)
The assay is described as follows: BSK_SAg_Eselectin: BioMAP Diversity Plus: SAg Assay for Eselectin Biomarker Activity (AID 2283091). The note with it: primary human HUVEC with PBMC; actives raise or lower the signal. In a few lines: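 Cell-surface E-selectin is read by ELISA at 24 h in the SAg co-culture of HUVEC and PBMC. Curves are fitted in both directions relative to DMSO. Parallel SRB total-protein staining tracks overt toxicity.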

Read-out in assay [8]: Monokine induced gamma interferon (MIG), CXCL9 (gene 4283)
The assay is described as follows: BSK_SAg_MIG: BioMAP Diversity Plus: SAg Assay for Monokine induced gamma interferon (MIG) Biomarker Activity (AID 2283092). The note with it: primary human HUVEC with PBMC; actives raise or lower the signal. The method, boiled down:
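Measures CXCL9 protein by ELISA in a human vascular primary-cell co-culture (umbilical vein endothelium with PBMC) 24 h after chemical addition. Activity is scored up or down from the DMSO control.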

Assay [9] is described as follows: BSK_SAg_PBMCCytotoxicity: PBMC Cytotoxicity Assessment in the BioMAP Diversity Plus: SAg Assay (AID 2283093).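 Note: PBMC viability measured as Alamar Blue reduction fluorescence at 546/580 nm; fitted both ways against DMSO so a hit may be loss or gain of signal.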 The note with it: primary human HUVEC with PBMC. In a few lines:
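Alamar Blue reduction (6 h, 546/580 nm) reports PBMC cytotoxicity after 90 h superantigen activation (SEB, TSST-1; 20 ng/mL final each) with 1 h compound pre-treatment. Gain or loss of signal fitted versus DMSO.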

Read-out in assay [10]: Interleukin-8 (IL8), CXCL8 (gene 3576)
The assay is described as follows: BSK_SAg_IL8: BioMAP Diversity Plus: SAg Assay for Interleukin-8 (IL8) Biomarker Activity (AID 2283094). The note with it: primary human HUVEC with PBMC; actives raise or lower the signal. The method, boiled down:
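Primary human endothelial cells with PBMC, exposed 24 h; IL-8 determined by ELISA, analysed bidirectionally relative to DMSO.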

Assay [11] is described as follows: BSK_SAg_SRB: Viability Assessment in the BioMAP Diversity Plus: SAg Assay (AID 2283096).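 Note: cells read one day after compound addition; hits may be either gain or loss of signal compared with DMSO.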 The note with it: primary human HUVEC with PBMC. The method, boiled down:
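This overt-cytotoxicity endpoint quantifies protein in human endothelial/PBMC co-cultures at 24 h using SRB absorbance (560 nm) after trichloroacetic acid fixation. Values reflect signal change from the DMSO negative control, fitted bidirectionally.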

The target of assay [12] is human CYP2A6, CYP2A6 (gene 1548) (UniProt P11509). In words: NVS_ADME_hCYP2A6: NovaScreen (NVS) CYP450-related Enzyme Activity (ADME) Assay for human CYP2A6 (AID 2283099; active = hit-call score of the fitted dose curve at least 0.9, where 1 is the maximum). In a few lines:
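Compounds screened at 10 uM (duplicate) and, if active, titrated to a 20 uM top concentration against insect-cell-expressed CYP2A6. Loss of fluorescent product signal after 0.5 h, relative to acetonitrile baseline, indicates inhibition.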

Assay [13] deals with human CYP1A1, CYP1A1 (gene 1543) (UniProt P04798). The assay is described as follows: NVS_ADME_hCYP1A1: NovaScreen (NVS) CYP450-related Enzyme Activity (ADME) Assay for human CYP1A1 (AID 2283100; active = hit-call score of the fitted dose curve at least 0.9, where 1 is the maximum). The method, boiled down:
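Chemicals were first tested in duplicate at 10 uM, and those passing a 30% inhibition threshold were rerun as concentration series topping at 20 uM. Fluorescence read-out of recombinant enzyme turnover after 1 h, relative to acetonitrile.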

Assay [14] deals with human CYP2B6, CYP2B6 (gene 1555) (UniProt P20813). In words: NVS_ADME_hCYP2B6: NovaScreen (NVS) CYP450-related Enzyme Activity (ADME) Assay for human CYP2B6 (AID 2283101; active = hit-call score of the fitted dose curve at least 0.9, where 1 is the maximum). In a few lines:
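Recombinant protein, specific fluorescent substrate, read at 1 h post-dosing. Primary: single 10 uM, duplicate; follow-up: concentration series. Activity = signal loss vs acetonitrile baseline, with positive and negative controls on every plate.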

Records with an inconclusive call do not appear. Calls of active or inactive are those of the source. Rule for the calls, unless noted: active = hit-call score of the fitted dose curve at least 0.9, where 1 is the maximum; inactive = score below 0.9.

Sequence of E-selectin (Homo sapiens) (P16581 whole entry, looked up): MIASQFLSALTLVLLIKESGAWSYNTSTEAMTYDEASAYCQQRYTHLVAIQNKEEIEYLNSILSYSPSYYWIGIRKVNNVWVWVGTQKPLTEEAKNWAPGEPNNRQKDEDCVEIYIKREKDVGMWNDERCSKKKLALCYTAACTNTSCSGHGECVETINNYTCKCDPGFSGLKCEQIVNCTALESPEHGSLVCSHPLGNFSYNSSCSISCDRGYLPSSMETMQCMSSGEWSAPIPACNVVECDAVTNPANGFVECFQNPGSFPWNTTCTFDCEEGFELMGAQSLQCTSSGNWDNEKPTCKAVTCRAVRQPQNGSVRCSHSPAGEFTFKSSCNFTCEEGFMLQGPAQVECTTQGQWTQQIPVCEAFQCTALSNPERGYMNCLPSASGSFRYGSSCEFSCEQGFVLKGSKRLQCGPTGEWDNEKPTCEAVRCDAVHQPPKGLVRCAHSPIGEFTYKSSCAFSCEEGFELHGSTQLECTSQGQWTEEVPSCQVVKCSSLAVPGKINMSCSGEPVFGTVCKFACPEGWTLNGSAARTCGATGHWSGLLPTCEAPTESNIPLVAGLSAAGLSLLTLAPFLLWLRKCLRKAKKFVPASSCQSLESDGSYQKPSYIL
Sequence of Tumor necrosis factor (Homo sapiens) (P01375 whole entry, looked up): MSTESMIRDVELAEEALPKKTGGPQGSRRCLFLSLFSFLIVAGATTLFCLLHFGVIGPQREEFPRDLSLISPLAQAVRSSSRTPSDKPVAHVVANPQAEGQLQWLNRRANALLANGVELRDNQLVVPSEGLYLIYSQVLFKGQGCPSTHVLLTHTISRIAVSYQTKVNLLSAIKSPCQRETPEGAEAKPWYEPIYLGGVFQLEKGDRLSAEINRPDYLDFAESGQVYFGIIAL
Sequence of human CYP1A1, CYP1A1 (gene 1543) (P04798 whole entry, looked up): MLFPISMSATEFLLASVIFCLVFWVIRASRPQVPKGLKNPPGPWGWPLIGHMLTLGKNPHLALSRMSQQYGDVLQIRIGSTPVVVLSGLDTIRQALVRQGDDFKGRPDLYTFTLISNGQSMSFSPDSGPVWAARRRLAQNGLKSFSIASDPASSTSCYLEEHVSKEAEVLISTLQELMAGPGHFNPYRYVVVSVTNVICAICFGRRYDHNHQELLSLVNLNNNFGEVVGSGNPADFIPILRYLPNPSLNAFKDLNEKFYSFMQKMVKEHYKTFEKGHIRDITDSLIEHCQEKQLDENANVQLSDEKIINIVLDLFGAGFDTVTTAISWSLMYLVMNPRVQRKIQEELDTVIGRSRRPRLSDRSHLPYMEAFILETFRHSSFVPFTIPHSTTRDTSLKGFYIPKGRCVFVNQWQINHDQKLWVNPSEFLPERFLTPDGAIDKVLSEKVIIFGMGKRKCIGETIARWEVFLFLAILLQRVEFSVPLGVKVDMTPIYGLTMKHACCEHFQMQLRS
Sequence of human CYP2B6, CYP2B6 (gene 1555) (P20813 whole entry, looked up): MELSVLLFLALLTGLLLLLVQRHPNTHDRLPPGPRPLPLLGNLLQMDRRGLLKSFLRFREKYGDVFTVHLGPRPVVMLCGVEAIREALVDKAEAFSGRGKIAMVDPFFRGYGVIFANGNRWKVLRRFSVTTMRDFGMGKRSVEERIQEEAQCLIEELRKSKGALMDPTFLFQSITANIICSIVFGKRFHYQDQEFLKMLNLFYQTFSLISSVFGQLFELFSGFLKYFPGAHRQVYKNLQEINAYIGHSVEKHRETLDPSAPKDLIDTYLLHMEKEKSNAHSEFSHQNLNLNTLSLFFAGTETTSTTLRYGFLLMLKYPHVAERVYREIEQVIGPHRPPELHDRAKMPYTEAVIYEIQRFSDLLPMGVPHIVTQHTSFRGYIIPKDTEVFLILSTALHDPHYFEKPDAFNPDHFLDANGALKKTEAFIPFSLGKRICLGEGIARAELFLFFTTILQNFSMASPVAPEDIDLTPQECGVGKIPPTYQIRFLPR
Sequence of human CYP2A6, CYP2A6 (gene 1548) (P11509 whole entry, looked up): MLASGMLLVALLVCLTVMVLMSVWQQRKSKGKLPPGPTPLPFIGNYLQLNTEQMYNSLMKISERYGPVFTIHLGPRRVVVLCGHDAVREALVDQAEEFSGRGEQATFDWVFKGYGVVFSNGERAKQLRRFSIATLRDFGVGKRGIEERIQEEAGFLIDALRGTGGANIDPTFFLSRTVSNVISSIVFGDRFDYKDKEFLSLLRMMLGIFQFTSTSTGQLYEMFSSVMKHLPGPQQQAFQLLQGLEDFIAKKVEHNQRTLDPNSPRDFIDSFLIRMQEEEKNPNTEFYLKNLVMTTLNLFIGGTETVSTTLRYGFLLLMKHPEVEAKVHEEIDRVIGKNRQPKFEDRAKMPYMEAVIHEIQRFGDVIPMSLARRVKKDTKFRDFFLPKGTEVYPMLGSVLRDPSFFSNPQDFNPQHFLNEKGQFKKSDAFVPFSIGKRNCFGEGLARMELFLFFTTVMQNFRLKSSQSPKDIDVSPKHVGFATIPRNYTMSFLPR

For the molecule `CCn1nc(Cc2ccccc2)cc1C1CCN(C[C@H]2C[C@H](N(C)[C@@H](C(=O)O)C(C)C)C[C@@H]2c2cccc(F)c2)CC1`, the outcome in assay [1] was “inactive”; in assay [2], “inactive”; in assay [3], “inactive”; in [4] it was “inactive”; in assay [5] it was “inactive”; with CD38, CD38 (gene 952), “inactive”. Moreover, the outcome was “inactive” in the assay with CD40, CD40 (gene 958); “inactive” in the assay with CD69, CD69 (gene 969); “inactive” in [6]; “inactive” in assay [7]; “inactive” in [8]; “inactive” in assay [9]. The outcome in assay [10] and in assay [11] was inactive.

For `O=C(O)CCN(C1(C(=O)NO)CCCC1)S(=O)(=O)c1ccc(Oc2ccc(F)cc2)cc1`, the outcome in assay [1] is “inactive”; in assay [2], “inactive”; in assay [3], “inactive”; in assay [4], “inactive”; in assay [5], “inactive”; with CD38, CD38 (gene 952), “inactive”. The outcome with CD40, CD40 (gene 958) is “inactive”; with CD69, CD69 (gene 969), “inactive”; in assay [6], “inactive”; in [7], “inactive”; in [8], “inactive”; in assay [9], “inactive”. Moreover, the outcome in assay [10] and in assay [11] was inactive.

By AC50 is commonly meant the concentration giving half of the maximal activity seen. As to `CN(C)c1ccc(Cc2ccc(N(C)C)cc2)cc1`, the AC50 is 5.6 µM (active) in assay [1] and 1.02 µM (active) in [14]. Further, the outcome in assay [2] is “inactive”; in [3] it was “inactive”; in [4] it was “inactive”; in assay [5], “inactive”; in the assay with CD38, CD38 (gene 952), “inactive”; with CD40, CD40 (gene 958), “inactive”. Moreover, the outcome was “inactive” in the assay with CD69, CD69 (gene 969); “inactive” in assay [6]; “inactive” in [7]; “inactive” in assay [8]; “inactive” in [9]; “inactive” in [10]. The result in [11], in [12] and in assay [13] was inactive.
